Assay outcomes as filed in PubChem BioAssay.
This is a sample that favours compounds with a hit; in the whole collection about 6.2% have one here.
KB-3-1 tox = KB-3-1 parental cell cytotoxicity. KB-3-1 viability, CellTiter-Glo ATP luminescence, 72 h. Potency, µM (titrated, usually from 46.1 µM), actives largely listed as cytotoxic. 400,000 compounds, 1.4% hits. AID 1347075; note: nearly all actives have a fitted effect of over 60% in size
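Parental KB-3-1 viability, qHTS format: 72 h compound exposure, 37 °C; CellTiter-Glo; media-only wells and DMSO plates as controls; concentration-effect fits on corrected data.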
ATXN2 expr inh = ATXN2 expression inhibition | 360,000 compounds, 0.72% hits | HEK-293 ATXN2-luciferase reporter, luminescence, 24 h | Potency, µM (highest dose often 57 µM), usual class: inhibitors | AID 1745845; note: nearly all actives have a fitted effect of over 55% in size
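ATXN2-luciferase reporter cells (luciferase flanked by upstream and downstream ATXN2 gene portions) were treated 24 h at 37 °C with compounds at up to 57 uM. SteadyGlo luminescence gave expression; GF-AFC fluorescence gave viability.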
ATXN viability = cell viability loss in ATXN counter-screen; S2 cells (HEK-293 line with an ATXN2-luciferase reporter) viability, CellTiter-Fluor protease fluorescence, 24 h; Potency, µM (top dose mostly 56.7 µM), hits mostly cytotoxic; 400,000 compounds, 0.49% hits; AID 651635; note: nearly all actives have a fitted effect of over 40% in size
HT1080 IDH1KD tx = toxicity to HT-1080 IDH1 knockdown cells (counter line) | AID 686971 | 360,000 compounds, 2% hits | Potency, µM (doses to about 46.1 µM), most hits filed as cytotoxic | HT-1080 IDH1 knockdown viability, ATP luminescence, 48 h
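% activity derives from luminescence (CellTiter-Glo), normalised to DMSO and no-cell wells. HT-1080-IDH1KD cells, 750/well, had 48 h compound exposure at 37 °C.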
HT1080-NT tox = kills 2HG-producing HT-1080-NT fibrosarcoma cells | HT-1080-NT fibrosarcoma viability, CellTiter-Glo ATP luminescence, 48 h | Potency, µM (highest dose often 46.1 µM), actives largely listed as cytotoxic | 360,000 compounds, 1.6% hits | AID 686970;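 note: NT is the 2HG producing partner of a matched IDH1 knockdown line; nearly all actives have a fitted effect of over 55% in size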
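750 cells/well, RPMI + 5% FBS; 2 h settle, compound pin-transfer, 48 h at 37 degrees C. CellTiter-Glo 10 min RT, luminescence. Normalized to DMSO and media-only wells.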
KB-V1 cytotox = KB-V1 MDR subline cytotoxicity. KB-V1 MDR cells viability, CellTiter-Glo, 72 h. Potency, µM (titrated, usually from 46.1 µM), hits mostly cytotoxic. 400,000 compounds, 3.4% hits. AID 1347076; note: nearly all actives have a fitted effect of over 60% in size
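In this primary screen, KB-V1 cells overexpressing P-gp are incubated with library compounds (lowest to highest concentration) for 72 h at 37 degrees C before a luminescent ATP viability read.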
A number is an active result; – = inactive; ? = inconclusive; · = not tested or not shown; [ ] = another dose, or the depositor's remark. Calls come from the whole dose curve; as a rule, active = well fitted curve in the direction sought with a large enough effect; inconclusive = small, poorly fitted or top-dose-only effect, or another doubt; inactive = no such curve, though single readings can be large; an effect the other way counts as inactive or inconclusive.

SMILES | KB-3-1 tox | ATXN2 expr inh | ATXN viability | HT1080 IDH1KD tx | HT1080-NT tox | KB-V1 cytotox
COc1ccc(C(=O)Nc2ccc3c(c2)C(=O)c2ccccc2C3=O)cc1OC | – | – | – | – | – | –
CCCCN(C)C(=O)C1CCCN(c2ncnc3onc(C)c23)C1 (centres undefined) | ? | – | – | · | · | –
CCn1c(SCC(=O)N(Cc2ccccc2)C2CCS(=O)(=O)C2)nc2ccccc2c1=O (centres undefined) | – | – | – | – | – | –
O=c1cc(/C=C/c2cccs2)[nH]c2ccccc12 | ? | – | – | 7.08µM | –[9.24 µM] | ?
COc1ccc(C(=O)Cc2ccc(OC)c(OC)c2)c(OC)c1 | – | – | ? | – | – | 13µM
N#Cc1ccc(N2Cc3ccccc3C2=NC(=O)c2cccs2)cc1 | – | – | ? | – | – | 18.4µM
COC(=O)c1c(-c2ccc(Br)cc2)csc1NC(=O)Cc1ccc(OC)c(OC)c1 | ? | – | – | – | – | 7.3µM
O=C(C[n+]1ccccc1Cl)c1cccc([N+](=O)[O-])c1 | – | · | · | · | · | –
Cc1c(C(=O)N/N=C/c2c(O)ccc3ccccc23)nnn1-c1nonc1N | ? | 1.6µM | ? | 0.58µM | ? | –
O=c1c2c3c(sc2n(Cc2cc(=O)n4ccccc4n2)c(=O)n1-c1ccccc1)CCC3 | – | – | – | · | · | –
C#Cc1cccc(Nc2ncnc3cc(OCCOC)c(OCCO)cc23)c1 | · | – | · | · | · | ·
O=C(CCc1nc(-c2ccc(Cl)cc2)no1)NC1CCCCC1 | – | – | ? | – | – | ?
O=C(CCc1nc2ccccc2[nH]1)Nc1ccccc1 | – | – | – | ? | – | –
CC1Cc2nc(SCC(=O)Nc3ccc(F)cc3)n(C)c(=O)c2S1 (centres undefined) | – | – | – | – | – | 4.1µM
CCc1ccc(NC(=O)CSc2nc3n[nH]c(C)c3c(=N)n2-c2cccc(OC)c2)cc1 | – | – | – | 11µM | ? | ?
Cc1cc(NC(=O)c2cncc(Br)c2)ccc1NC(=O)c1cc2ccccc2o1 | ? | ? | 15.8µM | – | – | ?
O=C(/C=C/c1cccc([N+](=O)[O-])c1)Nc1ccc(NC(=O)c2cccs2)cc1 | – | ? | ? | – | – | –
Fc1ccc(-n2cc(CNCCc3ccccn3)c(-c3ccccc3Cl)n2)cc1 | ? | – | – | 21µM | 21µM | 21µM
Cc1ccccc1-c1nc2cc(N)ccc2o1 | – | – | – | – | – | ?
CC(C)CN=C(NS(=O)(=O)c1ccccc1)C(Cl)(Cl)Cl | 8.2µM | ? | ? | 6.51µM | 6.51µM | ?
CCOC(=O)N1CCN(C(=O)c2ccc(N(Cc3ccc(C)cc3)S(C)(=O)=O)cc2)CC1 | – | – | – | – | – | 18.4µM
CCOc1cc(NS(=O)(=O)c2ccc(Cl)cc2)c(OCC)cc1NC(=O)CC(C)C | – | – | – | ? | ? | 11µM
COc1ccccc1NC(=O)C1=C(C)Nc2nc(CCCO)nn2C1c1cccc(O)c1 (centres undefined) | – | – | – | · | · | ?
CC(C)CC(NC(=O)C1CCC(C)CC1)C(=O)NCc1cccnc1 (centres undefined) | – | – | – | – | – | 18µM
Cc1ccc(-n2cc(CNCCN3CCOC3=O)c(-c3ccc(F)cc3)n2)cc1 | – | – | – | – | – | ?
O=C1c2cc(Cl)ccc2-c2c(O)cc(Cl)cc21 | ? | ? | – | 23µM | 9.2µM | ?
COc1cccc(CN2CCN(c3cccc(C(F)(F)F)c3)CC2)c1OC | – | – | – | – | – | 21µM
Nc1c(C(=O)Nc2ccc(S(=O)(=O)N3CCCC3)cc2)sc2nc3ccc(OC(F)(F)F)cc3cc12 | 15µM | ? | · | ? | ? | ?
CC1CN(CC(=O)NCCC2COc3ccccc3O2)Cc2cc(Cl)ccc2O1 (centres undefined) | · | · | – | · | · | ·
